High-throughput results: PubChem BioAssay, National Center for Advancing Translational Sciences (NCATS)
A selection: hits, their analogues and other compounds. The true share with any hit is near 5.3%.
PNC assembly inh: High Content Assay for Compounds that inhibit the Assembly of the Perinucleolar Compartment. PC3M PTB-GFP, PNC prevalence imaging, 16 h; stronger effect = lower value. activity change (PNC), negative = inhibition, % at 10 µM. 3.1% of 140,000 active;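 active means readout at or below -70, meaning at least 70% loss of cells showing the perinucleolar compartment, a nuclear body marking cancer cells; inconclusive means readout between -30 and a set limit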;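 further: plate controls were DMSO wells for no effect and camptothecin positive control wells for full effect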
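Compounds are pinned in duplicate onto adhered PC3M cells stably expressing GFP-tagged PTB and incubated 16 h at 37 C. Cells are then fixed, nuclei stained with Hoechst, and PNC-positive cells counted.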
IMPase inh: qHTS Assay for Identifying the Cell-Membrane Permeable IMPase Inhibitors; inhibition (IP1 accumulation), % at 46.1 µM; AID 901, 2007; CHO-M1 cells, IP1 accumulation, HTRF TR-FRET ratio; Inositol monophosphatase 1 (Rattus norvegicus), P97697; 120,000 tested, under 10 active; active means well fitted curve in the direction sought with a large enough effect in the signal ratio, not every such curve was filed as active; inconclusive means small, poorly fitted or top-dose-only effect, or a change in a side signal; inactive means no such curve, though single readings can be large or run the other way; the % refers to the signal ratio;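 further: cells stimulated with carbachol in lithium chloride buffer; plate controls were DMSO basal wells for no effect and reference inhibitor wells for full effect; higher means more IMPase inhibition seen as more IP1 and lower FRET ratio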
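CHO-M1, 2000 cells/well, cultured 16–30 h; cpd up to 46 uM; carbachol (50 uM solution, stimulation buffer w/ 50 mM LiCl, pH 7.4), 30 min 37C; IP-One TR-FRET, 10 min RT; Ex 320/Em 665, 620; Hill-fit AC50.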
15-hLO-2 inh: qHTS Assay for Inhibitors of 15-hLO-2 (15-human lipoxygenase 2); purified 15hLO-2, xylenol orange hydroperoxide absorbance; Potency, µM (series often up to 57.1 µM), without a hit: top-dose activity change, negative = inhibition, most hits filed as inhibitors; 0.56% of 110,000 active; further: potency means the concentration at half of the fitted maximal effect; nearly all actives have a fitted effect of over 60% in size
Target sequence (O15296 whole entry, looked up): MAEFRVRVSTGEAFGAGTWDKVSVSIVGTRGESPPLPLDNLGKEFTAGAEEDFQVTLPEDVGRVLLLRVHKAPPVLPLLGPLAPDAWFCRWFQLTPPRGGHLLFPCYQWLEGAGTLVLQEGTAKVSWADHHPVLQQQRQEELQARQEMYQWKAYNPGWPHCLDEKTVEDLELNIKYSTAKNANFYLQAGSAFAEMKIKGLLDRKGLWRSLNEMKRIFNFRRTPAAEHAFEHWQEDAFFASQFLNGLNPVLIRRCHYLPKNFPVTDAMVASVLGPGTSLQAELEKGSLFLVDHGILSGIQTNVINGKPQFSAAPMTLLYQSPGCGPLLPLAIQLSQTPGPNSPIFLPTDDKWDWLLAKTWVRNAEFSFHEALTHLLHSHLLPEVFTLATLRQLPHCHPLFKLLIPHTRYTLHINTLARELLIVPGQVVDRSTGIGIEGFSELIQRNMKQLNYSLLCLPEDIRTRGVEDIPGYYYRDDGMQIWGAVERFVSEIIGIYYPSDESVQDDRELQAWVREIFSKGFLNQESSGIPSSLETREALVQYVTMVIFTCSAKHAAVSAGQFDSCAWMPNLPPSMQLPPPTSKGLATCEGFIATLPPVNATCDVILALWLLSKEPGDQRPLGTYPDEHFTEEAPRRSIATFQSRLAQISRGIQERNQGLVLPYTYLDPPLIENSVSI
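Read-out: hydroperoxide product oxidises ferrous iron, measured as xylenol orange complex via the 573-to-405 nm absorbance ratio after 30 min. Reaction: 50 nM enzyme, 15 min compound preincubation, 45 uM arachidonic acid, 90 min RT, Hepes pH 7.5 with Triton X-100.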
HPGD block: qHTS Assay for Inhibitors of HPGD (15-Hydroxyprostaglandin Dehydrogenase); purified HPGD, NADH fluorescence kinetic, PGE2 substrate; Potency, µM, inactives show at the highest dose activity change, negative = inhibition, most hits filed as inhibitors; 4.3% of 150,000 active; active means well fitted inhibition curve with a large enough effect, not every such curve was filed as active; inconclusive means small, poorly fitted or top-dose-only effect, or another doubt; inactive means no such curve, though single readings can be large or run the other way; further: potency means the concentration at half of the fitted maximal effect
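NADH formation kinetics: reaction with 30 uM PGE2 and 1 mM NAD+ (final), 20 nM enzyme, Tris-HCl pH 8 with Tween 20, after 15 min compound preincubation at room temperature. Fluorescence change, last versus first of five reads.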
IMPase Li cell: qHTS Assay for Identifying the Cell-Membrane Permeable IMPase Inhibitors: Potentiation with Lithium | Potency, µM (doses to about 59.4 µM), without a hit: at the highest dose activity, negative = IMPase inhibition, most hits filed as inhibitors | CHO-M1 cells, IP1 TR-FRET (IP-One), carbachol + lithium | 0.35% of 210,000 active;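 further: IP1 builds up when IMPase is blocked and the TR-FRET signal falls; potency means the concentration at half of the fitted maximal effect; plate controls were basal vehicle for no effect and high inhibitor control for full effect; nearly all actives have a fitted effect of over 50% in size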
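Concentration–response in CHO-M1 cells, lithium-potentiated; 30 min at 37C. IP1 detected by competitive TR-FRET after 10 min lysis at RT. Hill-fitted AC50.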
12-hLO inh: qHTS Assay for Inhibitors of 12-hLO (12-human lipoxygenase); Polyunsaturated fatty acid lipoxygenase ALOX12 (Homo sapiens), P18054; purified 12-hLO, xylenol orange hydroperoxide absorbance; 0.12% of 150,000 active; AID 1452, 2008; Potency, µM (series often up to 57.1 µM), without a hit: at the top dose activity change, negative = inhibition, most hits filed as inhibitors; further: potency means the concentration at half of the fitted maximal effect; nearly all actives have a fitted effect of over 55% in size
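Lipoxygenase turnover measured by absorbance at 573 and 405 nm after Fe-XO development. Human 12hLO 150 nM, arachidonate 40 uM, pH 7.0 Hepes buffer with detergent; 15 min compound preincubation, 30 min reaction.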
Starred values were filed as active, the others as inactive; ? = inconclusive; · = not tested or not shown; [ ] = another dose, or the depositor's remark. Unless noted, the call rests on the fitted dose curve; in most records, active means well fitted curve in the direction sought with a large enough effect; inconclusive means small, poorly fitted or top-dose-only effect, or another doubt; inactive means no such curve, though single readings can be large; an effect the other way counts as inactive or inconclusive. Unless noted, on the % scale 0 is the no-effect control and ±100 the full control effect.

SMILES | PNC assembly inh | IMPase inh | 15-hLO-2 inh | HPGD block | IMPase Li cell | 12-hLO inh
O=C1C2C3C=CC(C4CC34)C2C(=O)N1/N=C/c1ccc(-c2ccc(F)cc2[N+](=O)[O-])o1 (configuration not stated) | ? | 9.3 | -8.6% | 20µM* | 29.7%[38.3 µM] | -4.4%
CCc1ccc(N2CC(C(=O)OC)CC2=O)cc1 (configuration not stated) | · | · | · | · | 3.2% | ·
Cc1cc(C)cc(NC(=O)CN(c2cc(C(F)(F)F)ccc2Cl)S(=O)(=O)c2ccccc2)c1 | · | -3.6 | · | · | · | ·
COC(=O)[C@@H]1C[C@H]1[C@@H](NC(=O)c1cccnc1)c1ccccc1 | · | · | 3.8% | -3.2% | -12.5% | -2.5%
O=C(NNC1=C(C(=O)C(F)(F)F)CCC1)c1ccccc1O | ? | 5.2 | 6.2% | -21.8% | 37.7%[38.3 µM] | 2.9%
Cc1noc(C)c1CSc1ccc2ccccc2n1 | -118.9* | 3.9 | · | -21.9% | 7.5% | -0.6%
CN(C)C(=O)c1ccc(-c2nccc(NCc3cccnc3)n2)cc1 | · | · | -4.3% | 14.1µM* | -5.0% | 1.4%
CN1CCN(c2ccncc2S(=O)(=O)N2CCN(C)CC2)CC1 | · | · | -4.4%[11.4 µM] | -4.5% | -0.1% | 0.0%[11.4 µM]
O=C(NCc1ccccc1F)C1CCCN(C(=O)NC2CCCCC2)C1 (configuration not stated) | -124.4* | 7.6 | -0.1% | -11.8% | -3.2%[38.3 µM] | -0.9%
COc1ccc(N2C(=O)CC(N3CCN(c4ccccc4F)CC3)C2=O)cc1 (configuration not stated) | -96.8* | -2.5 | -1.7% | -3.6% | 3.4%[38.3 µM] | -3.0%
Cc1ccc2nc3c(cc(C(=O)NCc4ccco4)c(=N)n3C(C)C)c(=O)n2c1 | · | 4.0 | · | · | · | ·
Cc1cc2c(n1-c1ccc(Br)cc1)CC(C)(C)CC2=O | ? | -2.7 | -2.0% | -2.5% | 27.6%[38.3 µM] | 8.5%
CC(C)CC(NC(N)=O)C(=O)Nc1ccc(Oc2ccccc2)cc1 (configuration not stated) | · | · | · | · | -9.9% | ·
CCOC(=O)N1CCN(C(=O)c2ccc(N3C(=O)CCC3=O)cc2)CC1 | -89.2* | -6.7 | 5.1% | -2.1% | 17.2%[38.3 µM] | 1.9%
CN(C)S(=O)(=O)c1ccc(C(=O)N2CCCC2c2nc3ccccc3s2)cc1 (configuration not stated) | ? | · | · | 0.8% | 4.2% | 1.7%
CCc1ccc(C(=O)CSc2n[nH]c(-c3ccncc3)n2)cc1 | 8.7 | -0.2 | 24.9% | 11.2µM* | 26.5%[38.3 µM] | -9.6%
Cc1ccc(NC(=O)c2ccc(Cn3cc([N+](=O)[O-])cn3)cc2)c(C)c1 | 52.9 | · | · | -12.4% | 2.9% | -4.7%
CC1CCN(C(=O)c2ccc(NS(C)(=O)=O)cc2)CC1 | -18.3 | 7.2 | 0.9% | 10µM* | -3.5%[38.3 µM] | -6.9%
C=C(C)C(=O)c1cccs1 | · | · | · | -7.4% | 2.0% | ·
CN(CC(=O)N1CCCCCC1)S(=O)(=O)c1ccc(Br)s1 | 32.1 | 7.6 | -4.0% | 22.4µM* | 2.6%[38.3 µM] | -12.3%
Cc1cc(NC(=O)CSc2nc3ccccc3c(=O)n2-c2ccccc2)no1 | ? | 3.4 | -9.0% | -28.3% | 7.08µM* | -3.0%
CC1(C)CC(=O)C(N=Nc2ccc(-c3ccccc3)cc2)=C(O)C1 | · | · | · | · | 19.1% | ·
Cc1ccccc1CS(=O)(=O)c1nnc([C@H](Cc2ccccc2)NC(=O)OC(C)(C)C)o1 | ? | 21.1 | ? | 7.08µM* | 17.7%[38.3 µM] | -11.5%
CC(=O)C1=C(C)NC(SCC(=O)c2ccc(C)cc2)=C(C#N)C1c1ccco1 (configuration not stated) | 4.5 | 3.9 | -26.7% | 28.2µM* | 33.4%[38.3 µM] | -8.3%
CCC(=O)/C=C1\Sc2ccc(OC)cc2N1CC | -7.5 | 1.3 | -18.7% | 28.2µM* | 21.9%[38.3 µM] | -4.9%
SMILES | PNC assembly inh | IMPase inh | 15-hLO-2 inh | HPGD block | IMPase Li cell | 12-hLO inh
CN(C(=O)c1ccc(-c2nn(C)c(=O)c3ccccc23)cc1)c1ccccc1 | -12.6 | 1.9 | -4.3% | 7.94µM* | 35.8%[38.3 µM] | -0.8%
CCCSc1nnc(-c2cnn(-c3ccccc3)c2-n2cccc2)n1C | 23.8 | 5.4 | -9.3% | 17.8µM* | 33.0%[38.3 µM] | -6.4%
CCOC(=O)c1c(-c2cccs2)csc1NC(=O)CC(C)C | 12.1 | 6.5 | 2.2% | ? | 42.2%[38.3 µM] | -1.0%
CCOC(=O)N1CCN(C(=O)C2CCN(S(=O)(=O)N3CCCC3)CC2)CC1 | 10.0 | 8.7 | · | -10.0% | 1.7%[38.3 µM] | -1.5%
CN(C)C(=O)c1ccc(-c2nccc(NCc3ccccc3)n2)cc1 | · | · | -5.6% | · | 1.5% | ·
Cc1nc2ccc(S(=O)(=O)NCC(=O)N3CCc4ccccc4C3)cc2s1 | -97.3* | -6.1 | -1.3% | -8.8% | -0.1%[38.3 µM] | 1.0%
CCOc1ccc(N2C(=O)CC(SC(=NC)Nc3ccc(F)cc3)C2=O)cc1 (configuration not stated) | -100.0* | 2.6 | · | -13.1% | -0.5% | 4.1%
Cc1ccc(C(=O)OCc2nnc(-c3ccccc3)o2)o1 | 19.3 | 14.4 | 0.4% | 7.08µM* | 25.7%[38.3 µM] | -4.0%
COC(=O)C1=C(C(=O)OC)[C@@H]2N(Cc3ccccc3)c3ccccc3[C@@]23C[C@@H](C(=O)OC)N(S(=O)(=O)c2ccc([N+](=O)[O-])cc2)C3=N1 | · | · | · | -3.1% | 9.9% | 2.9%[11.4 µM]
CCOc1c(Br)cc(C2C=C(C(=O)O)Nc3ncnn32)cc1OC (configuration not stated) | · | 5.1 | · | · | · | ·
COc1ccccc1-c1ccc(=O)n(CC(=O)Nc2ccc(C(=O)N3CCCC3)cc2)n1 | -11.2 | -5.1 | -6.3% | 14.1µM* | -11.3%[38.3 µM] | 7.7%
Cn1c(SCC(=O)NCc2ccco2)nc2ccccc2c1=O | -19.5 | -1.2 | 4.2% | -6.7% | 22.5%[38.3 µM] | -7.1%
COc1cc2c(cc1OC)CN(C(=S)Nc1ccc(C)cc1C)CC2 | -15.4 | 1.4 | · | -18.4% | -5.8% | 0.0%
O=S(=O)(c1ccccc1)N1CCC2(CCN(c3ccccc3)CC2)CC1 | · | · | -1.0% | -11.2% | 14.7% | 0.9%
CCOC(=O)c1ccc(N2C(=O)CC(SCC(N)C(=O)OCC)C2=O)cc1 (configuration not stated) | 16.3 | -0.7 | -26.4% | -7.8% | 25.2%[38.3 µM] | -8.4%
O=C(Oc1ccc(OC(=O)c2ccco2)c(S(=O)(=O)c2ccc(Br)cc2)c1)c1ccco1 | -100.0* | 6.9 | -14.8% | 28.2µM* | 14.3%[38.3 µM] | -3.0%
CCn1c(CSc2nc3ccccc3[nH]2)n[nH]c1=S | -122.4* | -2.5 | 6.9%[2.29 µM] | -9.0% | 4.1%[38.3 µM] | 2.7%
COC(=O)c1ccc(CN2C(=O)c3ccccc3S2(=O)=O)cc1 | 20.6 | -1.4 | -7.4% | -9.1% | -7.5%[38.3 µM] | 3.2%
